Source: PubChem BioAssay (NCI)
Compounds without any hit were thinned out: in the full panel of roughly 83,000, 20% have a hit.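 Step 1: grow cells in 96-well plates. Step 2: add test compound at a single concentration. Step 3: incubate 48 h. Step 4: record percent growth.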 A number with no mark means an inactive call. The source made the active and inactive calls. Rule for the calls: active = growth percent below 10; inactive = the rest.

Assays:
Experiment in all cases: NCI-60 one-dose screen, 48 h (100 = growth as untreated, 0 = no growth, -100 = all killed)
Conditions in all cases: 10 µM unless noted
[1] = test system: NCI-H23 lung
[2] = test system: NCI-H226 lung
[3] = test system: NCI-H322M lung
[4] = test system: HOP-62 NSCLC
[5] = test system: NCI-H460 lung
[6] = test system: HOP-92 NSCLC
[7] = test system: NCI-H522 lung
[8] = test system: A549/ATCC NSCLC
[9] = test system: 786-0 renal
[10] = test system: COLO 205 colon
[11] = test system: DU-145 prostate
[12] = test system: K-562 leukemia
[13] = test system: MALME-3M melanoma
[14] = test system: MDA-MB-231 breast
[15] = test system: RXF 393 renal
[16] = test system: SF-268 CNS
[17] = test system: SF-295 CNS
[18] = test system: SF-539 CNS
[19] = test system: UACC-257 melanoma
[20] = test system: M14 melanoma

Structure (SMILES)	growth [1] [%]	growth [2] [%]	growth [3] [%]	growth [4] [%]	growth [5] [%]	growth [6] [%]	growth [7]	growth [8] [%]	growth [9] [%]	growth [10] [%]	growth [11] [%]	growth [12] [%]	growth [13] [%]	growth [14]	growth [15] [%]	growth [16] [%]	growth [17] [%]	growth [18] [%]	growth [19] [%]	growth [20] [%]
COc1ccc(S(=O)(=O)NCCCNc2nccc(-c3c(-c4cccc([N+](=O)[O-])c4)nc4sccn34)n2)cc1	47.3	34.8	67.6	61	44.4	82.1	32.4%	52.2	66.6	36.4	51.6	28.7	58	59.5%	67.1	49	43.7	75.6	53	41.6
C=C[C@@H]1C[C@@H]2Cc3c(C)cc(C)cc3N1O2	95	95.5	91.9	91.2	99.8	45.6	99.2%	95.1	105	100	108	89.8	77	113%	98.3	93	92.1	96.6	101	104
O=C([O][Sn]([O]C(=O)c1ccccn1)([c]1ccccc1)[c]1ccccc1)c1ccccn1	55.2	65.5	123	98.9	107	74.5	-68.7% (active)	103	96.2	77.4	92.3	24	86.4	87.4%	41.7	83.5	127	97.4	73.9	85.8
c1coc(CNc2ccnc(Nc3ccc(OCCN4CCCCC4)cc3)n2)c1	86.7	68.1	101	93.1	89.2	69.5	85.3%	92.5	94.9	89.5	91.6	27.6	110	82.6%	71.3	90.4	95.1	76.4	87.3	102
O=C(c1ccccc1)c1c(/C=C/c2ccccc2)c2ccccc2[nH]c1=O	94.2	89.9	82.8	87.1	114	73	83.4%	93.5	92.2	110	115	82.4	98.3	101%	78.9	86.2	95.6	99.2	95.6	107
ClC(Cl)c1nc(-c2ccccc2)nc2cc(-c3ccccc3)nn12	51.5	89.9	96.6	44.4	74.9	62.8	97.1%	46.1	80.1	59.5	32.4	36.9	93	60%	19.8	57.2	97.7	79	102	98.7
COc1cc(-c2nc(-c3nc4ccc(Cl)cc4[nH]3)cc3c2[nH]c2ccccc23)cc(OC)c1OC	71.5	73.2	82.9	83.7	73.8	51.8	39.7%	59.2	81	84.6	86.8	54.1	92.7	4.62% (active)	63.5	68	61.3	67.3	100	71.7
